Data as given in PubChem BioAssay AID1159580 (chemical genetic matrix, 2015).
About 2,000 (36%) of roughly 5,500 compounds were called active. Inconclusive results (about 18%) are left out. The list shows a part of the results. A number with no mark means an inactive call. Cut-off read from the data, not from the text of the source: active = normalized growth mostly below about 0.91 (no sharp cut-off); inconclusive = no clear call, values can overlap the other calls; inactive = mostly above about 0.92.

Experiment: chemical genetic growth profiling, strain panel (AID 1159580);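 note: tested at 20 µM; growth read once vehicle control cultures reached saturation at 30 °C; 1 = growth at the plate median or of vehicle wells; lower values mean less growth of the strain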
Settings: growth OD
[1] = S. cerevisiae deletion strains, locus YBR229C, strain ROT2, active compounds read low
[2] = S. cerevisiae deletion strains, locus YDL101C, strain DUN1, active compounds read low
[3] = S. cerevisiae deletion strains, locus YDR150W, strain NUM1, active compounds read low
[4] = S. cerevisiae deletion strains, locus YEL061C, strain CIN8, active compounds read low
[5] = S. cerevisiae deletion strains, locus YGR078C, strain PAC10, active compounds read low
[6] = S. cerevisiae deletion strains, locus YHR030C, strain SLT2, active compounds read low
[7] = S. cerevisiae deletion strains, locus YJR043C, strain POL32, active compounds read low
[8] = S. cerevisiae deletion strains, locus YLR039C, strain RIC1, active compounds read low
[9] = S. cerevisiae deletion strains, locus YLR262C, strain YPT6, active compounds read low
[10] = S. cerevisiae deletion strains, locus YMR263W, strain SAP30, active compounds read low
[11] = S. cerevisiae deletion strains, locus YNL153C, strain GIM3, active compounds read low
[12] = S. cerevisiae deletion strains, locus YOL006C, strain TOP1, active compounds read low
[13] = S. cerevisiae deletion strains, locus YPL055C, strain LGE1, active compounds read low
[14] = S. cerevisiae deletion strains, locus YPL241C, strain CIN2, active compounds read low
[15] = S. cerevisiae deletion strains, locus YAL013W, strain DEP1, active compounds read low
[16] = S. cerevisiae deletion strains, locus YGR229C, strain SMI1, active compounds read low
[17] = S. cerevisiae deletion strains, locus YHR087W, strain rtc3, active compounds read low
[18] = S. cerevisiae deletion strains, locus YJR075W, strain HOC1, active compounds read low
[19] = S. cerevisiae deletion strains, locus YLR058C, strain SHM2 (second series), active compounds read low
[20] = S. cerevisiae deletion strains, locus YLR085C, strain ARP6, active compounds read low
[21] = S. cerevisiae deletion strains, locus YML094W, strain GIM5, active compounds read low
[22] = S. cerevisiae deletion strains, locus YMR219W, strain ESC1, active compounds read low
[23] = S. cerevisiae deletion strains, locus YNL298W, strain CLA4 (second series), active compounds read low
[24] = S. cerevisiae deletion strains, locus YNL322C, strain KRE1, active compounds read low
[25] = S. cerevisiae deletion strains, locus YNR030W, strain Alg12, active compounds read low
[26] = S. cerevisiae deletion strains, locus YPR135W, strain CTF4, active compounds read low

c1ccc2c3c([nH]c2c1)CNCC3
normalized growth (S. cerevisiae deletion strains, locus YBR021W, strain FUR4, active compounds read low): 1.01
normalized growth [1]: 0.999
normalized growth (S. cerevisiae deletion strains, locus YCL029C, strain bik1, active compounds read low): 1.02
normalized growth (S. cerevisiae deletion strains, locus YDL035C, strain GPR1, active compounds read low): 0.991
normalized growth (S. cerevisiae deletion strains, locus YDL074C, strain BRE1, active compounds read low): 1.01
normalized growth [2]: 1.01
normalized growth (S. cerevisiae deletion strains, locus YDL185W, strain tfp1, active compounds read low): 1.01
normalized growth (S. cerevisiae deletion strains, locus YDL192W, strain arf1, active compounds read low): 0.997
normalized growth (S. cerevisiae deletion strains, locus YDR101C, strain arx1, active compounds read low): 1.02
normalized growth [3]: 1
normalized growth (S. cerevisiae deletion strains, locus YDR162C, strain NBP2, active compounds read low): 0.965
normalized growth (S. cerevisiae deletion strains, locus YDR318W, strain mcm21, active compounds read low): 0.979
normalized growth (S. cerevisiae deletion strains, locus YDR388W, active compounds read low): 0.997
normalized growth (S. cerevisiae deletion strains, locus YDR502C, strain sam2, active compounds read low): 1.01
normalized growth [4]: 0.997
normalized growth (S. cerevisiae deletion strains, locus YER110C, active compounds read low): 1
normalized growth (S. cerevisiae deletion strains, locus YER155C, strain BEM2, active compounds read low): 1.01
normalized growth (S. cerevisiae deletion strains, locus YER167W, strain BCK2, active compounds read low): 0.999
normalized growth (S. cerevisiae deletion strains, locus YGL078C, strain dbp3, active compounds read low): 0.997
normalized growth (S. cerevisiae deletion strains, locus YGL086W, strain mad1, active compounds read low): 1.02
normalized growth (S. cerevisiae deletion strains, locus YGL248W, strain PDE1, active compounds read low): 0.994
normalized growth [5]: 1
normalized growth (S. cerevisiae deletion strains, locus YGR135W, strain pre9, active compounds read low): 0.97
normalized growth (S. cerevisiae deletion strains, locus YGR252W, strain gcn5, active compounds read low): 0.906
normalized growth [6]: 1
normalized growth (S. cerevisiae deletion strains, locus YHR079C, strain IRE1 (second series), active compounds read low): 1.01
normalized growth (S. cerevisiae deletion strains, locus YHR094C, strain hxt1, active compounds read low): 1
normalized growth (S. cerevisiae deletion strains, locus YHR129C, strain ARP1, active compounds read low): 1.01
normalized growth (S. cerevisiae deletion strains, locus YHR200W, strain rpn10, active compounds read low): 1
normalized growth (S. cerevisiae deletion strains, locus YIL066C, strain RNR3, active compounds read low): 1
normalized growth (S. cerevisiae deletion strains, locus YIL073C, strain SPO22, active compounds read low): 1.05
normalized growth (S. cerevisiae deletion strains, locus YIL125W, strain kgd1, active compounds read low): 1.02
normalized growth (S. cerevisiae deletion strains, locus YIR030C, strain dcg1, active compounds read low): 1.01
normalized growth (S. cerevisiae deletion strains, locus YJL095W, strain BCK1, active compounds read low): 0.987
normalized growth (S. cerevisiae deletion strains, locus YJL134W, strain LCB3, active compounds read low): 0.999
normalized growth (S. cerevisiae deletion strains, locus YJL168C, strain set2, active compounds read low): 1
normalized growth (S. cerevisiae deletion strains, locus YJL187C, strain SWE1 (second series), active compounds read low): 0.997
normalized growth [7]: 1.01
normalized growth (S. cerevisiae deletion strains, locus YKL009W, strain mrt4, active compounds read low): 1.01
normalized growth (S. cerevisiae deletion strains, locus YKL068W, active compounds read low): 1
normalized growth (S. cerevisiae deletion strains, locus YKL085W, strain MDH1 (second series), active compounds read low): 1
normalized growth (S. cerevisiae deletion strains, locus YKL085W, strain MDH1, active compounds read low): 1
normalized growth (S. cerevisiae deletion strains, locus YKL190W, strain CNB1, active compounds read low): 1
normalized growth (S. cerevisiae deletion strains, locus YKR001C, strain vps1, active compounds read low): 1.02
normalized growth [8]: 1.01
normalized growth (S. cerevisiae deletion strains, locus YLR058C, strain SHM2, active compounds read low): 0.985
normalized growth (S. cerevisiae deletion strains, locus YLR102C, strain apc9, active compounds read low): 1
normalized growth [9]: 0.993
normalized growth (S. cerevisiae deletion strains, locus YLR268W, strain sec22, active compounds read low): 1.03
normalized growth (S. cerevisiae deletion strains, locus YLR330W, strain CHS5, active compounds read low): 1.01
normalized growth (S. cerevisiae deletion strains, locus YLR342W, strain FKS1 (second series), active compounds read low): 0.976
normalized growth (S. cerevisiae deletion strains, locus YLR371W, strain rom2, active compounds read low): 1.02
normalized growth (S. cerevisiae deletion strains, locus YLR418C, strain cdc73, active compounds read low): 0.96
normalized growth (S. cerevisiae deletion strains, locus YML016C, strain PPZ1, active compounds read low): 0.997
normalized growth (S. cerevisiae deletion strains, locus YML032C, strain rad52, active compounds read low): 0.966
normalized growth (S. cerevisiae deletion strains, locus YML124C, strain tub3, active compounds read low): 0.996
normalized growth (S. cerevisiae deletion strains, locus YMR078C, strain ctf18, active compounds read low): 1.02
normalized growth (S. cerevisiae deletion strains, locus YMR223W, strain ubp8, active compounds read low): 0.972
normalized growth [10]: 1
normalized growth (S. cerevisiae deletion strains, locus YMR307W, strain GAS1, active compounds read low): 1.02
normalized growth (S. cerevisiae deletion strains, locus YNL067W, strain RPL9B, active compounds read low): 1
normalized growth (S. cerevisiae deletion strains, locus YNL128W, strain TEP1, active compounds read low): 1.01
normalized growth [11]: 0.997
normalized growth (S. cerevisiae deletion strains, locus YNL233W, strain BNI4, active compounds read low): 1
normalized growth (S. cerevisiae deletion strains, locus YNL250W, strain rad50, active compounds read low): 1.01
normalized growth (S. cerevisiae deletion strains, locus YNL271C, strain bni1, active compounds read low): 1.01
normalized growth (S. cerevisiae deletion strains, locus YNL298W, strain CLA4, active compounds read low): 0.99
normalized growth (S. cerevisiae deletion strains, locus YNL307C, strain MCK1, active compounds read low): 1.01
normalized growth (S. cerevisiae deletion strains, locus YNR052C, strain pop2, active compounds read low): 0.971
normalized growth [12]: 1.06
normalized growth (S. cerevisiae deletion strains, locus YOL012C, strain htz1): 0.744
normalized growth (S. cerevisiae deletion strains, locus YOL147C, strain pex11, active compounds read low): 1
normalized growth (S. cerevisiae deletion strains, locus YOR061W, strain CKA2, active compounds read low): 0.998
normalized growth (S. cerevisiae deletion strains, locus YOR069W, strain VPS5, active compounds read low): 1
normalized growth (S. cerevisiae deletion strains, locus YOR136W, strain idh2, active compounds read low): 1.02
normalized growth (S. cerevisiae deletion strains, locus YOR144C, strain elg1, active compounds read low): 1.01
normalized growth (S. cerevisiae deletion strains, locus YOR184W, strain ser1, active compounds read low): 1
normalized growth (S. cerevisiae deletion strains, locus YOR316C, strain cot1, active compounds read low): 1.01
normalized growth [13]: 0.983
normalized growth [14]: 0.988
normalized growth (S. cerevisiae deletion strains, locus YPR119W, strain clb2, active compounds read low): 1.01
normalized growth (S. cerevisiae deletion strains, locus YPR141C, strain kar3, active compounds read low): 1.01
normalized growth (S. cerevisiae deletion strains, locus YPR163C, strain tif3, active compounds read low): 1.01
normalized growth (S. cerevisiae deletion strains, locus YPR167C, strain met16, active compounds read low): 0.992
normalized growth (S. cerevisiae deletion strains, strain wtn01, active compounds read low): 1.03
normalized growth (S. cerevisiae strains, strain wild type, active compounds read low): 0.989

CN1CCCC12NCCc1c2[nH]c2ccccc12 (stereo not drawn)
normalized growth [15]: 0.993
normalized growth [1]: 1
normalized growth [2]: 1
normalized growth [3]: 0.98
normalized growth [4]: 0.998
normalized growth [5]: 0.993
normalized growth [16]: 0.997
normalized growth [6]: 0.981
normalized growth [17]: 0.986
normalized growth [7]: 0.999
normalized growth [18]: 0.973
normalized growth [8]: 0.976
normalized growth [19]: 0.987
normalized growth [20]: 0.991
normalized growth [9]: 0.976
normalized growth [21]: 1.06
normalized growth [22]: 1.01
normalized growth [10]: 0.985
normalized growth [11]: 1
normalized growth [23]: 0.982
normalized growth [24]: 1
normalized growth [25]: 0.965
normalized growth [13]: 1.01
normalized growth [14]: 0.969
normalized growth [26]: 1.03

c1ccc2c(c1)CCc1c-2[nH]c2ccccc12
normalized growth [15]: 0.641 (active)
normalized growth [1]: 0.682 (active)
normalized growth [2]: 0.62 (active)
normalized growth (S. cerevisiae deletion strains, locus YDL134C, strain PPH21, active compounds read low): 0.461 (active)
normalized growth [3]: 0.704 (active)
normalized growth [4]: 0.415 (active)
normalized growth [5]: 0.732 (active)
normalized growth [16]: 0.735 (active)
normalized growth [6]: 0.137 (active)
normalized growth [17]: 0.748 (active)
normalized growth [7]: 0.751 (active)
normalized growth [18]: 0.562 (active)
normalized growth [8]: 0.162 (active)
normalized growth [19]: 0.827 (active)
normalized growth [20]: 0.109 (active)
normalized growth [9]: 0.142 (active)
normalized growth [21]: 0.467 (active)
normalized growth [22]: 0.783 (active)
normalized growth [10]: 0.634 (active)
normalized growth [11]: 0.7 (active)
normalized growth [23]: 0.23 (active)
normalized growth [24]: 0.91 (active)
normalized growth [25]: 0.418 (active)
normalized growth [12]: 0.115 (active)
normalized growth [13]: 0.322 (active)
normalized growth [14]: 0.416 (active)
normalized growth [26]: 0.294 (active)
